Results on five compounds are retold here after PubChem BioAssay (NCI).

This is part of a sample that, as a whole, favours compounds with a hit. Of some 79,000 tested, about 15% had one in any assay. Unmarked numbers belong to inactive results. Active and inactive are the calls of the source. No stated cut-off is given here; in the data, active means growth inhibition above about 70%; inactive means the rest.

The nature of test [1]: NCI Yeast Anticancer Drug Screen. Data for the rad50 strain (AID 155).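 Further: 0% = growth of vehicle-only cultures of the same strain.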 Conditions: S. cerevisiae rad50 strain growth inhibition, hits give high values. In short, it runs like this:
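Vehicle-treated cultures provide the reference for the growth inhibition reported for compound-exposed, repair-deficient yeast.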

The nature of test [2]: NCI Yeast Anticancer Drug Screen. Data for the mec2-1 strain (AID 157). Conditions: S. cerevisiae mec2-1 strain, hits give high values. A digest of the protocol:
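Using mec2-1 yeast: add compound, measure growth, express inhibition versus vehicle-treated cultures.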

A short description of test [3]: NCI Yeast Anticancer Drug Screen. Data for the sgs1 mgt1 strain (AID 161).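 Further: 0% = growth of cultures given vehicle only.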 Conditions: S. cerevisiae sgs1 mgt1 strain, hits give high values. A digest of the protocol: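 Yeast cells carrying a defined DNA-repair defect were exposed to test compounds. Growth inhibition was measured relative to vehicle-treated controls.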
Test [4] can be described thus: NCI Yeast Anticancer Drug Screen. Data for the cln2 rad14 strain (AID 165).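 Further: 0% = growth equal to vehicle treated cultures.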 Conditions: S. cerevisiae cln2 rad14 strain, hits give high values. In short, it runs like this: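 Yeast strain cln2 rad14, bearing defects in cell cycle control and DNA repair, serves as the test system; values reflect growth inhibition compared with vehicle.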
Test [5] is described as follows: NCI Yeast Anticancer Drug Screen. Data for the bub3 strain (AID 167). Conditions: S. cerevisiae bub3 mutant strain, hits give high values. In short, it runs like this: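 Mutant yeast screening strain plus compound; vehicle-treated cultures serve as the 0% inhibition reference.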
The nature of test [6]: NCI Yeast Anticancer Drug Screen. Data for the mlh1 rad18 strain (AID 175). Conditions: S. cerevisiae mlh1 rad18 strain growth inhibition, hits give high values. A digest of the protocol: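 Steps: expose repair-defective yeast to compound; measure growth; express inhibition against vehicle-treated controls.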
Setting [7] is: at 5.0 µM (retest, dose inferred, filed as 0.5).
Setting [8] is: at 50.0 µM (retest, dose inferred, filed as 5.0).

In the case of `O=c1oc2ccccc2c(O)c1/C=N/C(=S)Nc1ccccc1`, the growth inhibition was 13% in test [1] (setting [7]); 93% (active) in test [1] (setting [8]); 71% (active) in test [1] (at 50.0 µM); -3% in test [2] (setting [7]); 87% (active) in test [2] (setting [8]); 34.5% in test [2] (at 50.0 µM). Moreover, the growth inhibition in test [3] (setting [7]) was 6%; in test [3] (setting [8]), 88% (active); in test [3] (at 50.0 µM), 18.5%; in test [4] (setting [7]), 0%; in test [4] (setting [8]), 32%; in test [4] (at 50.0 µM), 20.8%. Besides, the growth inhibition in test [5] (setting [7]) is 12%; in test [5] (setting [8]), 92% (active); in test [5] (at 50.0 µM), 46.9%; in test [6] (setting [7]), 9%; in test [6] (setting [8]) it was 97% (active); in test [6] (at 50.0 µM), 76% (active).

Regarding `CCCNC(=O)C(=O)NNc1ccccc1`, the growth inhibition in test [1] (setting [7]) was 7%; in test [1] (setting [8]), 64%; in test [1] (at 50.0 µM), 66.8%; in test [2] (setting [7]), 6%; in test [2] (setting [8]), 62%; in test [2] (at 50.0 µM), 59.1%. Moreover, the growth inhibition in test [3] (setting [7]) is 10%; in test [3] (setting [8]), 55%; in test [3] (at 50.0 µM) it was 57%; in test [4] (setting [7]), 11%; in test [4] (setting [8]), 79% (active); in test [4] (at 50.0 µM), 73.5% (active). Moreover, the growth inhibition in test [5] (setting [7]) is -2%; in test [5] (setting [8]), 95% (active); in test [5] (at 50.0 µM), 70.7% (active); in test [6] (setting [7]) it was 14%; in test [6] (setting [8]), 95% (active); in test [6] (at 50.0 µM) it was 90.1% (active).

For `Nc1ccc(Oc2ccc(-c3ccccc3)cc2)c(Cl)c1`, the growth inhibition in test [1] (setting [7]) was 61%; in test [1] (setting [8]), 97% (active); in test [1] (at 50.0 µM) it was 97.8% (active); in test [2] (setting [7]) it was 61%; in test [2] (setting [8]), 98% (active); in test [2] (at 50.0 µM) it was 98.3% (active). Further, the growth inhibition in test [3] (setting [7]) was 72% (active); in test [3] (setting [8]) it was 98% (active); in test [3] (at 50.0 µM), 98% (active); in test [4] (setting [7]) it was 35%; in test [4] (setting [8]) it was 97% (active); in test [4] (at 50.0 µM), 96.3% (active). Further, the growth inhibition was 78% (active) in test [5] (setting [7]); 97% (active) in test [5] (setting [8]); 98% (active) in test [5] (at 50.0 µM); 89% (active) in test [6] (setting [7]); 97% (active) in test [6] (setting [8]); 97.7% (active) in test [6] (at 50.0 µM).

Turning to `COc1ccc(C2=C(Cl)C(=O)N(c3ccc(O)cc3)C(=O)C2(Cl)Cl)cc1`, the growth inhibition was 18% in test [1] (setting [7]); 99% (active) in test [1] (setting [8]); 57.7% in test [1] (at 50.0 µM); 13% in test [2] (setting [7]); 99% (active) in test [2] (setting [8]); 59.7% in test [2] (at 50.0 µM). Also, the growth inhibition in test [3] (setting [7]) was 31%; in test [3] (setting [8]) it was 99% (active); in test [3] (at 50.0 µM), 57.2%; in test [4] (setting [7]) it was 4%; in test [4] (setting [8]), 98% (active); in test [4] (at 50.0 µM), 58%. The growth inhibition is 3% in test [5] (setting [7]); 99% (active) in test [5] (setting [8]); 47.9% in test [5] (at 50.0 µM); 15% in test [6] (setting [7]); 98% (active) in test [6] (setting [8]); 58.2% in test [6] (at 50.0 µM).

As to `CCSC(=S)NC(=O)c1ccccc1`, the growth inhibition in test [1] (setting [7]) was -6%; in test [1] (setting [8]) it was 27%; in test [1] (at 50.0 µM) it was 60.2%; in test [2] (setting [7]) it was 1%; in test [2] (setting [8]) it was 20%; in test [2] (at 50.0 µM), 21.4%. The growth inhibition in test [3] (setting [7]) was -2%; in test [3] (setting [8]), 30%; in test [3] (at 50.0 µM), 76.5% (active); in test [4] (setting [7]), -12%; in test [4] (setting [8]) it was 28%; in test [4] (at 50.0 µM), 38.1%. Besides, the growth inhibition in test [5] (setting [7]) was -7%; in test [5] (setting [8]) it was 44%; in test [5] (at 50.0 µM), 17.2%; in test [6] (setting [7]), -3%; in test [6] (setting [8]) it was 32%; in test [6] (at 50.0 µM), 36.9%.
